Sampled rows, rich in hits. Any-hit rate of the full collection: about 19%.
LASV entry inh: qHTS for Inhibitors of binding or entry into cells for Lassa Virus; Potency, µM (doses to about 37.9 µM), for inactives: at the top dose activity change, negative = inhibition, usual class: inhibitors; AID 540256, 2011; actives 1.2% (n = 300,000); Lassa virus pseudotype entry inhibition, cell reporter; calls by dose curve; tested in HEK293 cells; further: potency means the concentration at half of the fitted maximal effect; on the % scale 0 is the no-effect control and ±100 the full control effect; nearly all actives have a fitted effect of over 50% in size
CHX counter: Cycloheximide Counterscreen for Small Molecule Inhibitors of Shiga Toxin; cell reporter, cycloheximide protein synthesis inhibition counterscreen; max response, %; actives 12% (n = 300,000); AID 2314, 2010; in the data active means max response mostly above about 13%, no sharp cut-off; inactive means mostly below about 14%; further: read at 38.3 µM for the half of the compounds with a filed dose; 0% is about no effect
MARV entry inh: qHTS for inhibitors of binding or entry into cells for Marburg Virus; Marburg virus pseudotyped entry inhibition, cell reporter; Potency, µM (titrated, usually from 37.8 µM), inactives show at the highest dose activity change, negative = inhibition, most hits filed as inhibitors; actives 1.8% (n = 300,000); calls by dose curve; tested in HEK293 cells; further: potency means the concentration at half of the fitted maximal effect; on the % scale 0 is the no-effect control and ±100 the full control effect
Shiga toxin inh: A qHTS for Small Molecule Inhibitors of Shiga Toxin | Vero cells, Shiga toxin protein synthesis inhibition reporter | inhibition, % at 38.7 µM | actives 9.2% (n = 290,000) | AID 2315, 2010; in the data active means inhibition mostly above about 28%, no sharp cut-off; inactive means mostly below about 43%; further: 0% is about no effect
Pf growth 48h: Primary qHTS for delayed death inhibitors of the malarial parasite plastid, 48 hour incubation. P. falciparum luciferase growth in erythrocytes, 48 h. Potency, µM (series often up to 28.7 µM), for the others: at the highest dose activity change, negative = inhibition, hits mostly inhibitors. actives 5.9% (n = 310,000). AID 504832, 2011; further: potency means the concentration at half of the fitted maximal effect; on the % scale 0 is the no-effect control and ±100 the full control effect
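A one-generation exposure of luciferase-tagged malaria parasites in RPMI 1640/Albumax erythrocyte culture, 37 C and 5% CO2. Inhibition is inferred from decreased luminescence after adding detection reagent.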
Pf growth 96h: Primary qHTS for delayed death inhibitors of the malarial parasite plastid, 96 hour incubation. P. falciparum luciferase reporter growth, 96 h. Potency, µM (top dose mostly 28.7 µM), for inactives: at the highest dose activity change, negative = inhibition, hits mostly inhibitors. actives 6.9% (n = 320,000). AID 504834, 2011; further: potency means the concentration at half of the fitted maximal effect; on the % scale 0 is the no-effect control and ±100 the full control effect
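P. falciparum expressing integrated firefly luciferase grown in erythrocytes (2% hematocrit, 0.05% parasitemia final) with compounds for 96 hours at 37 C, 5% CO2. Growth inhibition read as loss of luminescence after adding luciferase detection reagent.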
* marks the source's active call; other numbers are inactive results; ? = inconclusive; nt = no result shown; [ ] = remark or other dose. Unless noted, the call rests on the fitted dose curve; in most records, active means well fitted inhibition curve with a large enough effect; inconclusive means small, poorly fitted or top-dose-only effect, or another doubt; inactive means no such curve, though single readings can be large or run the other way.

SMILES	LASV entry inh	CHX counter	MARV entry inh	Shiga toxin inh	Pf growth 48h	Pf growth 96h
CC(=O)c1ccc(NC(=O)CNCC(c2ccccc2)N(C)C)cc1 (stereo unspecified)	?	2.0	-6.3%	-9.6	-14.6%	5.8%
O=C(O)Cn1c(-c2ccccc2)nc2ccccc21	0.7%	-1.8	4.7%	11.7	31.4%	-99.8%
N#C/C(=N\Nc1ccc(Cl)cc1)C(=O)c1ccsc1	?	30.7*	?	52.8*	45.3%	31.2%
CCCC(=O)O[C@@H]1[C@@H](C)[C@@]2(O)[C@@H](C=C(CO)C[C@]3(O)C(=O)C(C)=C[C@@H]23)[C@@H]2C(C)(C)[C@]12OC(=O)CCC	nt	1.3	nt	24.8	nt	nt
Cc1ccc(CNC(=O)C2CCN(S(=O)(=O)c3ccc4c(c3)CC(C)N4C(=O)C3CC3)CC2)cc1 (stereo unspecified)	nt	3.3	nt	0.8	0.0%	-2.6%
CCN(CC)CCNC(=O)NC1CCCCC1	16.2%	10.5	-19.3%	18.8	2.4%	nt
CC(=O)c1cccc(NC(=O)N2CCCC2C(=O)Nc2ccc3c(c2)OCCO3)c1 (stereo unspecified)	?	13.5*	25.8%[46.1 µM]	87.2*	-0.2%	4.3%
CN(C)C(=O)c1ccc(NC(=O)c2cccc(S(=O)(=O)N3CCCc4ccccc43)c2)cc1	?	nt	?	nt	5.22µM*	9.28µM*
O=C(OCC(=O)N1CCc2ccccc21)c1ccc[nH]c1=O	-2.5%	2.0	?	18.5	19.9%	127.9%
CSc1nnc2c(n1)c(C)nn2-c1ccc(C)cc1	-0.9%	19.6*	10.0%	23.0	36.6%	-16.9%
Cc1cc(C(=O)CN2C(=O)C(=O)N(Cc3ccccc3)C2=O)c(C)n1Cc1ccccc1	-2.6%	nt	-3.7%	nt	nt	nt
S=C(NCc1ccccc1)NN1CCOCC1	nt	-1.1	nt	8.6	1.3%	0.0%
COc1ccc(/C=N/N=C2\CC3CCC2(C)C3(C)C)cc1O (stereo unspecified)	-20.1%	10.8	6.0%[46.1 µM]	19.0	nt	12.6%
CCOc1ccc(NC(=O)CCc2c(C)nn(-c3ccc(N4CCCCC4)nn3)c2C)cc1	nt	27.2*	nt	44.9*	26.9%	30.1%
Cc1cc(C)c(C)c(S(=O)(=O)N2CCSCC2)c1C	nt	-2.2	nt	-3.8	-9.2%	0.0%
Fc1ccccc1CSc1nnc(-c2cccs2)o1	2.1%	44.3*	8.0%	88.4*	182.9%	nt
CC(=O)c1ccc(NC(=O)c2cccc(S(=O)(=O)N3CCN(C)CC3)c2)cc1	14.2%	40.7*	3.3%[46.1 µM]	104.1*	?	?
CCOc1ccc(C(=O)NC(C)C2COc3ccccc3O2)cc1 (stereo unspecified)	-15.4%	10.5*	4.9%[46.1 µM]	33.7	33.3%	1.1%
COC(=O)c1sc(S(=O)(=O)Oc2ccccc2NC(C)=O)c(C(=O)OC)c1C	-13.0%	nt	0.7%	nt	?	-20.2%
CCCn1c(CC)nc([N+](=O)[O-])c1S(=O)(=O)c1ccccc1	?	-4.0	?	-16.9	10.4µM*	?
O=C1CCc2cc(S(=O)(=O)N3CCC(C(=O)NC4CCCc5ccccc54)CC3)ccc2N1 (stereo unspecified)	nt	-1.9	0.3%	-5.0	nt	?
COc1cc(C(=O)NC(=S)Nc2ccc(N3CCCC3)cc2)cc(OC)c1OC	-18.1%	-1.1	24.4%	11.9	9.28µM*	?
O=C(Nc1nccs1)c1ccc(Cl)s1	nt	19.5*	-0.9%	67.5	nt	64.2%
Oc1ccc(Cl)cc1N=Cc1sc2ccccc2c1Cl	-14.9%[46.1 µM]	41.4*	?	60.5*	?	2.33µM*
COc1ccc(CNC(=O)CSc2ccsc2[N+](=O)[O-])cc1	nt	34.2*	nt	84.1*	?	-19.4%
SMILES	LASV entry inh	CHX counter	MARV entry inh	Shiga toxin inh	Pf growth 48h	Pf growth 96h
O=C(CSCc1ccccc1)Nc1ccc(Cl)cn1	4.5%	36.5	7.0%	89.8	35.3%	nt
Cc1nn(C)c(C)c1CNC(=O)Nc1cccc(Cl)c1	2.8%	56.9*	2.1%[46.1 µM]	113.6*	294.8%	?
CCOc1ccc(C(=O)NCC(=O)OCc2c(C)noc2C)cc1OCC	nt	-1.5	5.4%[46.1 µM]	10.4	-18.7%	17.4%
CCOC(=O)c1c(C)n(C)c2ccc(OC)c(NC(=O)CN3CCN(C(=O)c4ccco4)CC3)c12	-1.2%	-2.4	7.9%	-3.6	5.22µM*	?
CCCOC1OC(=O)c2c1ccc(OC)c2OC (stereo unspecified)	10.3%	-1.3	7.8%	-6.5	17.8%	5.22µM*
CNC(=O)C(=O)NCC(c1cccs1)S(=O)(=O)c1ccc(C)cc1 (stereo unspecified)	nt	-3.4	nt	-2.9	19.8%	17.4%
Cc1ccc(NC(=O)CC2OC(=O)c3ccccc32)cc1S(=O)(=O)N1CCCCCC1 (stereo unspecified)	nt	nt	nt	nt	8.28µM*	?
CC(C)NC(=O)c1onc(CSc2ccc(Cl)cc2)c1C(=O)NC(C)C	nt	-2.3	nt	-2.2	5.22µM*	3.29µM*
Cc1cc(NC(=O)c2cc(-c3ccccn3)nc3c(Cl)cccc23)no1	-26.8%	-0.6	-19.1%	-9.4	-3.8%	2.08µM*
CC1=NNC(=O)C1CC(=O)N/N=C/C(Br)=C/c1ccccc1 (stereo unspecified)	nt	7.4	nt	7.7	14.9%	27.9%
Cc1nn(C(=O)c2c(F)cccc2F)c(C)c1S(=O)(=O)N1CCCCCC1	14.1%[46.1 µM]	nt	nt	nt	nt	nt
O=c1oc2cc(O)c(Cl)cc2c2ccccc12	12.2%	-3.0	?	32.8	11.2%	24.6%
CCOc1cccc(OCCCCN2CCCCC2)c1	-0.9%	-1.3	-27.7%	-11.5	nt	-6.2%[5.75 µM]
COc1ccc(-c2ccc(SCC(=O)c3ccc(F)cc3)nn2)cc1OC	?	11.3	-1.3%[46.1 µM]	-3.5	?	?
COc1ccc2oc(C(=O)OCC(=O)Nc3ccc(N4CCOCC4)cc3)c(C)c2c1	-2.0%	nt	16.1%	nt	14.0%	13.6%
COc1ccc2c(c1)c1c(c(=O)n(CCc3ccccc3)c(=O)n1Cc1cccc(C)c1)n2C	10.8%[46.1 µM]	nt	nt	nt	nt	nt
Cc1ccc2cc3c(N)[nH]nc3nc2c1	10.7%	21.2*	9.1%	14.1	36.4%	31.7%
COc1cccc(-c2cc(C(=O)NCC3CCCO3)c3cc(Br)cc(C)c3n2)c1 (stereo unspecified)	nt	1.0	nt	-7.9	?	?
O/N=C/c1ccc2ccccc2c1	11.0%	21.2*	0.0%[46.1 µM]	55.7	29.9%	43.5%
O=C(NC1CCCCC1)C(c1ccc(Cl)cc1)N(C(=O)c1cnccn1)c1ccc2c(c1)OCO2 (stereo unspecified)	4.1%	-2.8	4.8%	-1.2	10.4µM*	-14.6%
CCOc1ccc(C(=O)Nc2ccc(N3CCCC3)cc2)cc1	?	19.4*	-5.5%	33.5	?	38.3%

Compound activity from PubChem BioAssay.
